Assay outcomes (PubChem)
In the library only some 2% were active in any assay of this set; here they are far more common.
NPR1 activator = GC-A (human) enzyme activation. P16066. HEK293 GC-A cells, cGMP TR-FRET, EC30 ANP; 0% at EC30 ANP, 100% saturating ANP. activation, % at 10 µM. 0.14% of 370,000 active; in the data active = activation above about 40%
FAS-TE inh = blocks the thioesterase domain of human fatty acid synthase; P49327; recombinant FAS-TE, OMFH fluorogenic substrate, fluorescence endpoint; inhibition, % at 15 µM; 0.67% of 360,000 active; AID 602261;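 active = compounds whose normalised, plate-corrected inhibition of enzyme fluorescence in the single-dose primary screen is 50% or more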;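 note: 0% = DMSO with enzyme and 100% = substrate without enzyme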
ADAM17 inh = inhibitors of human ADAM17; inhibition, % at 6.95 µM; P78536; recombinant ADAM17, EDANS/DABCYL FRET peptide cleavage; 0.83% of 370,000 active;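 active = inhibition above the mean of compounds lying between control limits plus 3 SD, set per campaign, cut at about 8.5% in these data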;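 note: 0% = DMSO-only wells as the low control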
NPR2 activator = GC-B (human) receptor activation | 0.11% of 370,000 active | HEK293-GC-B cells, CNP EC30, cGMP TR-FRET; 0% at EC30 CNP, 100% saturating CNP | activation, % at 10 µM | P20594 | AID 1920062;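 active = activation at 10 µM reaching about 35% in either raw or pattern-adjusted values, limit read from the data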
Target sequence (P20594 whole entry, looked up): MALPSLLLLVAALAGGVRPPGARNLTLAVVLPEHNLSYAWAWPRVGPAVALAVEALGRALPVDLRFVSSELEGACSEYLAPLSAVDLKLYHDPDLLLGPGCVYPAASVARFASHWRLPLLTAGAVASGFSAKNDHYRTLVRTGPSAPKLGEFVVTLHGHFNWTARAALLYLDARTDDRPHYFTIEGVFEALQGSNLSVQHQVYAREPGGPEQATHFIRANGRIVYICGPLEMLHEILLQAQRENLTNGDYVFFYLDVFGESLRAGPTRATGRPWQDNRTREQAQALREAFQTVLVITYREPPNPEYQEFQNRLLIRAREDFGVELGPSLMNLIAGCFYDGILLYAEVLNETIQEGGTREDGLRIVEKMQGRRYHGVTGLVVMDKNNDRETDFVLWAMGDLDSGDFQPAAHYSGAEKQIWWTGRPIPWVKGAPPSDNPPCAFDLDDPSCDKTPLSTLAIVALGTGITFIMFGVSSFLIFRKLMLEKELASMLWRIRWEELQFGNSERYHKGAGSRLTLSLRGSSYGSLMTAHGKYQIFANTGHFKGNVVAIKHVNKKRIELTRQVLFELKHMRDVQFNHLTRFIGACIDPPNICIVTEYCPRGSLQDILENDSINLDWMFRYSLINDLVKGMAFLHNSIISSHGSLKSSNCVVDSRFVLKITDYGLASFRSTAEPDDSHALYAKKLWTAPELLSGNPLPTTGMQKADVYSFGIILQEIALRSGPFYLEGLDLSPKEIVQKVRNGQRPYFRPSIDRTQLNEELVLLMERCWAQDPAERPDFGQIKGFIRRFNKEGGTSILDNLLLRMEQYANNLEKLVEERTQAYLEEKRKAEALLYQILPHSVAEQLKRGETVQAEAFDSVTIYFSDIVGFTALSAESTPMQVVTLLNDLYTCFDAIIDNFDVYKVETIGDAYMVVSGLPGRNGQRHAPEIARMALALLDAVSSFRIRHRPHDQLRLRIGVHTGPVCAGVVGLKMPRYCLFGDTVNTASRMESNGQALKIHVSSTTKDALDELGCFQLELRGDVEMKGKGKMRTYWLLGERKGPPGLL
ADAM10 inh = ADAM10 inhibition, QFRET primary screen | O14672 | recombinant ADAM10, EDANS/DABCYL FRET peptide cleavage, 3 h | inhibition, % at 7 µM | 0.62% of 370,000 active | AID 720582;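 active = inhibition above a per-campaign cutoff equal to the mean of compounds falling between control-based bounds plus 3 SD, cut at about 20% in these data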;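 note: 0% = DMSO wells while the 100% control is not disclosed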
FAS-TE conf = FAS thioesterase (human) inhibition, confirmation | shares compounds with FAS-TE inh | recombinant FAS-TE, OMFH fluorogenic substrate, fluorescence | inhibition, % at 15 µM | 45% of 2,300 active;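 active = compounds inhibiting the enzyme by at least 50% at 15 µM in any one of the replicates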;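 note: 0% = enzyme with DMSO only and 100% = wells lacking enzyme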
* marks the source's active call; other numbers are inactive results; . = not tested or not shown.

SMILES	NPR1 activator	FAS-TE inh	ADAM17 inh	NPR2 activator	ADAM10 inh	FAS-TE conf
Cc1ccccc1COC(=O)c1cc([N+](=O)[O-])ccc1N1CCOCC1	2	36	4	-4	3	.
COC(=O)C1CN(CC(C)C)CCS(=O)(=O)N1Cc1cccc(Cl)c1 (centres undefined)	-11	.	-1	-4	2	.
O=C(c1cccc([N+](=O)[O-])c1)N1CCN(c2ccccn2)CC1	4	-2	-2	-4	-4	.
COc1ccc(C(=O)N/C(=C\c2cn(S(=O)(=O)N(C)C)c3ccccc23)C(=O)NCCCN2CCOCC2)cc1	-1	57*	4	-1	-1	74*
O=C(CCn1c(=O)oc2ccccc21)N1CCN(c2ccccc2F)CC1	-2	3	-7	-1	-4	.
O=[N+]([O-])c1ccc(NC(=S)NCCc2ccc(Cl)cc2)cc1	8	51*	6	17	18	37
O=C(COC(=O)c1ccc2[nH]c3c(c2c1)CCCC3)Nc1ccccc1Cl	3	-3	0	-6	-12	.
CN(C(=O)c1cccc(NC(=O)Cc2ccc(NC(=O)C3CCCN(S(=O)(=O)c4cccc([N+](=O)[O-])c4)C3)cc2)c1)C1CCCC1 (centres undefined)	-2	69*	5	5	18	19
C/C(=N\Nc1ncc(Cl)cc1Cl)c1ccc(OC(F)F)cc1	-5	52*	-2	5	-9	59*
CCOC(=O)N(C)[C@H]1C[C@H]2c3[nH]c4c(-c5ccc6c(c5)OCO6)cccc4c3CCN2C(=O)[C@H]1[C@H](C)O	-7	.	-2	-7	-6	.
Cc1ccc(-n2c(Cc3cccs3)nnc2SCc2ccc(Br)cc2)cc1	-23	.	8	-19	13	.
O=C(C1CCCN1S(=O)(=O)c1ccccc1[N+](=O)[O-])N1CCc2ccccc2C1 (centres undefined)	3	.	-2	2	-7	.
CCc1c(-c2cccc(F)c2)ncn1CCc1ccccc1OC	-7	.	2	-16	17	.
O=C1c2ccc(-c3ccc(F)cc3OCc3ccccc3)cc2S(=O)(=O)c2cccc(C(=O)N3CCCC3)c21	.	62*	.	.	.	-1
Cc1ccc2nc(SCc3ccc([N+](=O)[O-])cc3)[nH]c2c1	-4	58*	-2	-5	-1	.
O=C(NC12CC3CC(CC(C3)C1)C2)c1cc([N+](=O)[O-])ccc1N1CCOCC1	1	51*	0	13	5	39*
O=C(Nc1cccc(C(F)(F)F)c1)c1cccnc1NCCc1ccccc1	-4	53*	-28	-9	-95	31
COC(=O)C1CN(Cc2cn(Cc3ccc(C)cc3)nn2)CCS(=O)(=O)N1Cc1ccc(F)cc1 (centres undefined)	-7	.	1	-3	7	.
Cc1ccc(C(=O)CN(CCC(=O)O)S(=O)(=O)c2ccc([N+](=O)[O-])cc2)cc1	1	62*	6	6	2	79*
Cc1nnc(NC(=O)C2CCN(S(=O)(=O)c3cc([N+](=O)[O-])ccc3Cl)CC2)o1	-3	-6	-5	-8	-8	.
CCS(=O)(=O)c1ccc(-c2csc(-c3ccc(Cl)cc3)n2)c(Cl)c1Cl	-1	71*	-3	-1	-2	52*
O=C(Nc1ccc(Cl)cc1)c1nc[nH]c1C(=O)NCCN(CCNC(=O)c1[nH]cnc1C(=O)Nc1ccc(Cl)cc1)CCNC(=O)c1[nH]cnc1C(=O)Nc1ccc(Cl)cc1	.	58*	.	.	.	9
Cc1ccc(S(=O)(=O)N2[C@H](C(C)C)[C@H]3[C@H]4C(=O)N(c5ccccc5)C(=O)[C@H]4CC(=O)[C@H]3[C@@H]2c2ccccc2)cc1	-1	68*	-1	-5	0	42
C#CCNC(=O)C[C@H]1C[C@@]2(C(=O)OC)C(=C[C@H](COCc3ccccc3)O[C@@H]2C)N(Cc2ccco2)C1=O	1	.	-2	3	0	.
CCN(CC)S(=O)(=O)c1cccc(NC(=O)CNc2cccc(S(=O)(=O)N3CCCC3)c2)c1	1	8	7	3	11	.
SMILES	NPR1 activator	FAS-TE inh	ADAM17 inh	NPR2 activator	ADAM10 inh	FAS-TE conf
O=C(COc1ncnc2c(Cl)cc(Cl)cc12)Nc1cc([N+](=O)[O-])ccc1Cl	-2	52*	4	-15	4	43
O=C(NCc1cccc(OC(F)(F)F)c1)c1cccc2c1C(=O)c1ccc(-c3ccc(F)cc3OCc3ccccc3)cc1S2(=O)=O	1	30	-2	3	-10	.
COC(=O)c1c(NC(=O)Cn2cc([N+](=O)[O-])cn2)sc2c1CCC2	-4	51*	0	-8	2	12
O=C(c1cccc(NS(=O)(=O)c2ccc(F)c(F)c2)c1)N1CCN(C(c2ccccc2)c2ccccc2)CC1	2	90*	0	3	-6	45
Cc1ccc(CN2CCCCC(NC(=O)c3ccc(-c4ccccc4)cc3)C2=O)cc1 (centres undefined)	1	.	1	-3	7	.
C[C@]12C(=O)N(c3ccc(C(F)(F)F)cc3)C(=O)N1[C@H]1c3ccccc3OC[C@@H]1[C@H]2c1ccccc1	1	82*	3	8	3	21
Cc1cccc(C(=O)Nc2nc3ncccn3c2-c2ccc(C(F)(F)F)cc2)c1	-4	.	-36	5	-134	.
O=C(NCCNC(=O)c1cnccn1)c1ccc(Cl)cc1	-1	-6	-1	-9	13	.
CCN(Cc1ccccc1)c1ccc(/C=N/NC(=O)c2cccc(S(=O)(=O)N3CCOCC3)c2)cc1	6	82*	2	2	1	8
Brc1ccc(-c2nn3c(-c4ccccc4)nnc3s2)o1	1	.	0	-7	-7	.
COc1ccc(-n2c(SCc3ccc([N+](=O)[O-])cc3)nnc2-c2ccc(C)cc2)cc1	-13	58*	-5	-6	18	42
Cn1cccc1C(=O)N1CCN(S(=O)(=O)c2ccc([N+](=O)[O-])cc2)CC1	2	.	1	1	-2	.
COc1ccc(-c2cc3ccccc3n2CC(O)CN2CCCCC2)cc1 (centres undefined)	-5	-10	-1	-10	-3	.
Cc1ccc2c(=O)n3c(nc2c1)C(Cc1ccccc1)NC(=O)c1cc2ccccc2cc1-3 (centres undefined)	-1	76*	7	5	18	36
C[C@H](NC(=O)c1nc[nH]c1C(=O)N[C@@H](CCCCNC(=O)OC(C)(C)C)C(=O)OC(C)(C)C)C(=O)OC(C)(C)C	7	73*	7	14	11	62*
